# Measurements taken from ChEMBL document CHEMBL1961873, “Compounds: GSK PKIS; Assays: Nanosyn kinase panel” (2012).
# How the values were obtained:
# [1] = target: Serine/threonine-protein kinase PAK 6 (Homo sapiens) (UniProt Q9NQU5); conditions: at 1 µM;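 also: values are mean percent inhibition of PAK6 kinase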
# [2] = system: Tyrosine-protein kinase ABL1 (Homo sapiens), P00519 [E255K]; conditions: at 0.1 µM
# [3] = system: Tyrosine-protein kinase ABL1 (Homo sapiens), P00519 [E255K]; conditions: at 1 µM
# [4] = system: Tyrosine-protein kinase ABL1 (Homo sapiens), P00519 [H396P]; conditions: at 0.1 µM
# [5] = system: Tyrosine-protein kinase ABL1 (Homo sapiens), P00519 [H396P]; conditions: at 1 µM
# [6] = system: Tyrosine-protein kinase ABL1 (Homo sapiens), P00519 [M351T]; conditions: at 0.1 µM
# [7] = system: Tyrosine-protein kinase ABL1 (Homo sapiens), P00519 [M351T]; conditions: at 1 µM
# [8] = system: Tyrosine-protein kinase ABL1 (Homo sapiens), P00519 [Q252H]; conditions: at 0.1 µM
# [9] = system: Tyrosine-protein kinase ABL1 (Homo sapiens), P00519 [Q252H]; conditions: at 1 µM
# [10] = system: Tyrosine-protein kinase ABL1 (Homo sapiens), P00519 [T315I]; conditions: at 0.1 µM
# [11] = system: Tyrosine-protein kinase ABL1 (Homo sapiens), P00519 [T315I]; conditions: at 1 µM
# [12] = system: Tyrosine-protein kinase ABL1 (Homo sapiens), P00519 [Y253F]; conditions: at 0.1 µM
# [13] = system: Tyrosine-protein kinase ABL1 (Homo sapiens), P00519 [Y253F]; conditions: at 1 µM
# [14] = target: Tyrosine-protein kinase ABL1 (Homo sapiens) (UniProt P00519); conditions: at 0.1 µM
# [15] = target: Tyrosine-protein kinase ABL1 (Homo sapiens) (UniProt P00519); conditions: at 1 µM
# [16] = target: ALK tyrosine kinase receptor (Homo sapiens) (UniProt Q9UM73); conditions: at 0.1 µM
# [17] = target: ALK tyrosine kinase receptor (Homo sapiens) (UniProt Q9UM73); conditions: at 1 µM
# [18] = target: Tyrosine-protein kinase ABL2 (Homo sapiens) (UniProt P42684); conditions: at 0.1 µM
# [19] = target: Tyrosine-protein kinase ABL2 (Homo sapiens) (UniProt P42684); conditions: at 1 µM
# [20] = target: Tyrosine-protein kinase receptor UFO (Homo sapiens) (UniProt P30530); conditions: at 0.1 µM;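 also: values are mean percent inhibition of AXL from the GSK PKIS screen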
# Sequence of Tyrosine-protein kinase receptor UFO (Homo sapiens) (P30530 whole entry): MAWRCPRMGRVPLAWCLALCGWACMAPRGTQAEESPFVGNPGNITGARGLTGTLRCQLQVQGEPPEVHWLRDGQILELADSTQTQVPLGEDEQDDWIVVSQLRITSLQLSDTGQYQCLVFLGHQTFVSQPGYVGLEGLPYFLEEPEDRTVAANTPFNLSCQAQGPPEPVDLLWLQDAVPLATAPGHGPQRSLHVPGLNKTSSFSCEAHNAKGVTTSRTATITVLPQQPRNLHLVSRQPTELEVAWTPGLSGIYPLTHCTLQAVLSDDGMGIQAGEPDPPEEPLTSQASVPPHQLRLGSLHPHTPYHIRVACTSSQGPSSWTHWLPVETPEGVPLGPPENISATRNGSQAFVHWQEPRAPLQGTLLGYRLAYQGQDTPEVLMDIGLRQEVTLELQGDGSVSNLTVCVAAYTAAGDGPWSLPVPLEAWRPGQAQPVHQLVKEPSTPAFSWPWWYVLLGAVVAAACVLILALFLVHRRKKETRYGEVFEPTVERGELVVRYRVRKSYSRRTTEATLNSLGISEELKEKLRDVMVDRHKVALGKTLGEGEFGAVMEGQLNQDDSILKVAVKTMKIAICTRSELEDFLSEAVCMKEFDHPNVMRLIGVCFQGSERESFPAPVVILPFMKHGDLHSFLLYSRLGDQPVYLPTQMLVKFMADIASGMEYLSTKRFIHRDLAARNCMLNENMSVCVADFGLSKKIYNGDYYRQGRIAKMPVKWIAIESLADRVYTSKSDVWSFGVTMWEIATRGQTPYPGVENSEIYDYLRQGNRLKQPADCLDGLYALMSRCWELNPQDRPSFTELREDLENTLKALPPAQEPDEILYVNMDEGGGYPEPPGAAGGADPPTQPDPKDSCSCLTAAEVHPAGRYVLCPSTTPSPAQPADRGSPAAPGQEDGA
# Sequence of Tyrosine-protein kinase ABL2 (Homo sapiens) (P42684 whole entry): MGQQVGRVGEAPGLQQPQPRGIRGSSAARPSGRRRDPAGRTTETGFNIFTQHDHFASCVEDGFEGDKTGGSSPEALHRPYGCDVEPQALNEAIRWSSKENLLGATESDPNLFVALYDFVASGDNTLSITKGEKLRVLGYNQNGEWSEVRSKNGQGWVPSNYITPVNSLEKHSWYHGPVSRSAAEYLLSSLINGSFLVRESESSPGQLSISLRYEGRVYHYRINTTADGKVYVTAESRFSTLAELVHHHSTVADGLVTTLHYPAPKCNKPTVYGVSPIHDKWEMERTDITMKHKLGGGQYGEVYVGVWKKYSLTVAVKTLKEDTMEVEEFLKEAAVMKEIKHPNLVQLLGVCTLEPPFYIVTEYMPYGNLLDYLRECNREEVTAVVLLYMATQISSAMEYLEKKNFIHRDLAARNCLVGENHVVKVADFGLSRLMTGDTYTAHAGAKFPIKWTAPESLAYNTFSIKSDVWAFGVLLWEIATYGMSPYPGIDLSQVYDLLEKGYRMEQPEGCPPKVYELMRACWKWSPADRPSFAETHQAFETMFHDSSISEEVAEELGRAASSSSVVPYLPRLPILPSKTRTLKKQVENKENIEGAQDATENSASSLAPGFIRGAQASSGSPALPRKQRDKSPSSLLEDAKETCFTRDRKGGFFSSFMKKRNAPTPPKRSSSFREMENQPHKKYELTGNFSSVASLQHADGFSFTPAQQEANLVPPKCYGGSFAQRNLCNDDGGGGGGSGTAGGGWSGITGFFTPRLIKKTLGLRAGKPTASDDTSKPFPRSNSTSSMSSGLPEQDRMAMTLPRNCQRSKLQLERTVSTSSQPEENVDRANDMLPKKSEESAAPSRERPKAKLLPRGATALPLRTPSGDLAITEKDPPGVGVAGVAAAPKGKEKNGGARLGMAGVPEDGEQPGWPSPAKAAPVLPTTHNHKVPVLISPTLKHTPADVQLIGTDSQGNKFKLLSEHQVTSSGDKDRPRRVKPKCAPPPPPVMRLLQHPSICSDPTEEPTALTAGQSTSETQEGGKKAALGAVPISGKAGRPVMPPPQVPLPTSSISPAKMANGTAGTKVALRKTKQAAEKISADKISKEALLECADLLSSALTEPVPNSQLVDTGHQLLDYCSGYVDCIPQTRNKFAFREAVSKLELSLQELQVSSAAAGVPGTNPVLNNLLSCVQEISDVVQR
# Sequence of Serine/threonine-protein kinase PAK 6 (Homo sapiens) (Q9NQU5 whole entry, looked up): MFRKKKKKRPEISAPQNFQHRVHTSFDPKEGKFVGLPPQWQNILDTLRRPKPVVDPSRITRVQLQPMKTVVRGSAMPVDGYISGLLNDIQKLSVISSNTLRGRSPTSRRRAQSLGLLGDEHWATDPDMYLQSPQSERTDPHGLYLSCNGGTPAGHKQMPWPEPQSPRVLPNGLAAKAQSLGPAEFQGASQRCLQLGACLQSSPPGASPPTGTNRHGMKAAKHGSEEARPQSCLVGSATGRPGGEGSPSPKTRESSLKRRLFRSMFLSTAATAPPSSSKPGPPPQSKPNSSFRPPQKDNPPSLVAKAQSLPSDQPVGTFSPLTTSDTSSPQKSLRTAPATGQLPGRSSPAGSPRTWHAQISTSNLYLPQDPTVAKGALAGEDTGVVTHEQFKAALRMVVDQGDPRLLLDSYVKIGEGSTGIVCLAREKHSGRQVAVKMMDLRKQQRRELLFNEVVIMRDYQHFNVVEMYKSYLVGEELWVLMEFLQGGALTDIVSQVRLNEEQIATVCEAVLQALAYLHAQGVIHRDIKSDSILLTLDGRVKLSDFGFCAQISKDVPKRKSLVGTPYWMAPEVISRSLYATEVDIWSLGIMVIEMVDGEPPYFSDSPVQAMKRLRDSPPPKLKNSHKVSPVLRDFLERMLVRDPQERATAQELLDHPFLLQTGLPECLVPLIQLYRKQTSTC
# Sequence of ALK tyrosine kinase receptor (Homo sapiens) (Q9UM73 19-1620 limits assumed): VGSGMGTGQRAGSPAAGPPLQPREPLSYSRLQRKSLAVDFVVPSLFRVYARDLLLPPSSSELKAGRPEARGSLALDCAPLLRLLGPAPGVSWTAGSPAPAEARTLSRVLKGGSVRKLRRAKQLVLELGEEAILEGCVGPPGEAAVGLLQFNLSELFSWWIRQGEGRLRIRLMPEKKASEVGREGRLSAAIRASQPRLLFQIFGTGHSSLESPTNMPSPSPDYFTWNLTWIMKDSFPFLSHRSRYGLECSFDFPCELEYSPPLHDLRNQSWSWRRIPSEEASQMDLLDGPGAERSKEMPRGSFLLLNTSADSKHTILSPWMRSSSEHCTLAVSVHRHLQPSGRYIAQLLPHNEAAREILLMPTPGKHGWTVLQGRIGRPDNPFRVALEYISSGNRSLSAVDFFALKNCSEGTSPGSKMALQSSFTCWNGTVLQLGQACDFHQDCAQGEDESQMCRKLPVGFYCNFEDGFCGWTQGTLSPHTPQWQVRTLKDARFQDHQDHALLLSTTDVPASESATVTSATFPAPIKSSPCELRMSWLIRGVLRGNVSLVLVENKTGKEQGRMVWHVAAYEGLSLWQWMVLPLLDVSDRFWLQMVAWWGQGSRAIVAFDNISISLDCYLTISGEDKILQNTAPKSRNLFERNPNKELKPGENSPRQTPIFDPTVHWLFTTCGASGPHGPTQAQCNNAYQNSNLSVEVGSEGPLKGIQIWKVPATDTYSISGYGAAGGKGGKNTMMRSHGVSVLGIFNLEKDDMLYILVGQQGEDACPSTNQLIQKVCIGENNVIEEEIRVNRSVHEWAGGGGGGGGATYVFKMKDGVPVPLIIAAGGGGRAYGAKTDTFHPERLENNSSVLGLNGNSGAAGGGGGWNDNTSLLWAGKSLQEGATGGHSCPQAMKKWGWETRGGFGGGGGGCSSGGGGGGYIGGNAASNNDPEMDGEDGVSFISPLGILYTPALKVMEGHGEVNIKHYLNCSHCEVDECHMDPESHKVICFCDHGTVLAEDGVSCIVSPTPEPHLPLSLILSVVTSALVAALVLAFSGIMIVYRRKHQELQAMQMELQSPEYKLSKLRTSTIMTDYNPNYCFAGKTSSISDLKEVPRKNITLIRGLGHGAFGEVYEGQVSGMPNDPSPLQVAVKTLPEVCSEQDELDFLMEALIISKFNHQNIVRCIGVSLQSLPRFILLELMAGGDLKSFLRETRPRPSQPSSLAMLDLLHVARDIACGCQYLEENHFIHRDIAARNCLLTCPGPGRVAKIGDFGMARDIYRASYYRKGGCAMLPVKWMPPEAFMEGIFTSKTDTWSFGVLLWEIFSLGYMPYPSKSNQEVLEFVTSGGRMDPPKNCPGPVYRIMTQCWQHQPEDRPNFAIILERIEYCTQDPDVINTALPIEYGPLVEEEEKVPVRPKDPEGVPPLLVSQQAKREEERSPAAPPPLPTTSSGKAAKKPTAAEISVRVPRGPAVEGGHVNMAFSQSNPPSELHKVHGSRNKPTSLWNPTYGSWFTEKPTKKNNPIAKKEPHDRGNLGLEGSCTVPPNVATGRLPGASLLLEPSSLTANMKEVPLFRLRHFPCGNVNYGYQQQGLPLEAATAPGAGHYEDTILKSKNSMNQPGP
Compound,inhibition [1] [%],inhibition [2] [%],inhibition [3] [%],inhibition [4] [%],inhibition [5] [%],inhibition [6] [%],inhibition [7] [%],inhibition [8] [%],inhibition [9] [%],inhibition [10] [%],inhibition [11] [%],inhibition [12] [%],inhibition [13] [%],inhibition [14] [%],inhibition [15] [%],inhibition [16] [%],inhibition [17] [%],inhibition [18] [%],inhibition [19] [%],inhibition [20] [%]
Cc1cccc2c1NC(=O)/C2=N\Nc1ccc(S(N)(=O)=O)cc1,7.35,1.51,6.03,6.45,7.83,0.61,7.81,2.71,7.61,2.54,0.76,4.21,11.3,5.35,11.4,2.99,4.7,3.22,10.1,-3.51
c1ccc(-c2nc3n(c2-c2ccc4c(c2)OCO4)CCC3)nc1,-6.18,1.4,3.7,0.35,2.48,1.01,3.51,0.69,3.62,0.65,6.07,1.92,3.95,0.85,6.39,0.99,1.4,0.69,4.67,-1.96
CCn1c(-c2nonc2N)nc2ccccc21,-4.14,3.43,2.16,3.5,0.21,2.29,-3.04,4.29,0.56,2.3,1.53,3.97,4.13,4.4,6.01,1.5,8.1,4.04,3,-0.67
CCn1c(-c2nonc2N)nc2c(C#CC(C)(C)O)nc(OC[C@H](N)c3ccccc3)cc21,77.3,-1.28,-0.66,1.67,2.25,0.72,1.98,1.23,1.98,0.64,7.77,0.1,2.5,2.86,2.9,5.79,9.07,2.63,3.84,-1.29
Cc1ccc2c(-c3ccnc(Nc4ccccc4)n3)c(-c3ccc(F)cc3)nn2n1,5.13,3.13,15.7,7.21,36,15.1,56.4,12,49.9,4.75,20.2,11.5,42.2,5.24,35.5,2.29,5.55,4.61,34.1,-5.33
CCN1CCC(CC(=O)Nc2n[nH]c3nnc(-c4cccc(F)c4F)cc23)CC1,0.04,1.76,1.65,2.63,4.15,-0.03,3.11,2.12,3.13,2.02,3.8,3.03,2.59,4,4.16,2.51,0.86,3.37,3.96,0.47
O=C(O[C@H]1CN[C@H](C#Cc2cc3ncnc(Nc4ccc(Cc5ccccc5)cc4)c3s2)C1)N1CCOCC1,-5.73,-0.19,-0.38,-0.52,0.08,-2.99,-0.59,-0.95,1.06,0.08,0.76,-1.94,2.37,-0.06,0.2,1.1,0.46,-0.08,-0.38,-5.65
CS(=O)(=O)CCNCc1ccc(-c2ccc3ncnc(Nc4ccc(OCc5ccccc5)c(C(F)(F)F)c4)c3c2)o1,-6.97,3.5,2.71,4.04,4.48,0.91,0.91,2.84,2.08,2.59,2.46,4.02,3.49,5.33,5.35,4.27,4.07,4.59,4.76,-6
Fc1ccc(-c2cc(-c3c[nH]nc3-c3ccccn3)ccn2)cc1,-4.06,3.42,14.4,7.22,29.8,4.15,28.3,5.44,16,3.13,5.68,5.63,17.4,4.06,30.4,4.07,5.67,2.48,7.82,-7.67
Fc1ccc(-c2nn3ccccc3c2-c2ccncc2)cc1,-2,1.77,2.14,1.59,4.98,-1.48,8.75,0.48,6.96,0.16,4.09,1.97,4.11,1.42,9.29,0.44,1.88,3.94,7.98,-2.22
COc1ccc2[nH]c3c4[nH]c5ccc(OC)cc5c4c4c(c3c2c1)C(=O)NC4=O,-0.34,7.87,36.1,10.7,45.3,10.1,47.7,29.6,72.5,9.34,33.7,15.4,52.3,6.32,34,13.8,58.3,3.1,12.1,11
Nc1ncc(-c2cccc(S(N)(=O)=O)c2)c2scc(-c3ccc(F)c(Cl)c3)c12,-1.87,35.4,84.7,69.4,93.5,64.2,93.9,55.3,91.4,5.83,35,62.6,92.4,60.5,87.6,4.32,13.8,35.4,78.4,-4.87
CCOc1ccc2c(-c3ccnc(Nc4cccc(C(F)(F)F)c4)n3)cnn2n1,-3.51,2.13,4.02,2.46,4.74,0.25,1.69,2.99,3.05,-0.14,2.2,2.21,3.23,3.73,7.89,2.18,3.1,2.04,8.28,-3.01
